# Several values for one entry are separate records, joined by “and”; a condition that tells them apart may be missing. Equal entries are not always repeated. Results filed as inconclusive are left out. For some assays here: Entries with a potency or affinity are not part of this list. Activity calls are given as the source filed them. Unless noted, how the calls were made is not given here.
# Experiments:
# [1] = rescue of polyQ-huntingtin neuronal dysfunction in worms, whole organism, C. elegans mechanosensory neurons, N-terminal huntingtin (AID 1599); details: touch response, stronger effect = higher value
# [2] = inhibitors of mitochondrial cytochrome c release, biochemical, purified mitochondria (AID 1603); details: stronger effect = lower value;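 further: mouse liver mitochondria challenged with calcium chloride; signal normalized to the plate average as 100%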
# [3] = inhibitors of polyQ protein aggregation (AID 1604); details: polyglutamine-induced protein aggregation inhibition assay; stronger effect = higher value; tested at 2.5 µM
# [4] = enhancers of glutamate uptake in motor neurons, MN-1 cell line (AID 1612); details: MN-1 motor neuron cells, stronger effect = higher value;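 further: tested at 1 µM final; 0% = mean of DMSO vehicle wells on each plate; positive means more glutamate uptake than control and negative means less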
# [5] = reducers of polyQ inclusions in PC12 cells, cell-based, NGF-treated PC12, GFPQ80 (AID 1614); details: PC12 NGF-treated GFP-polyQ80 inclusion reduction;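 further: lower means fewer inclusions and 0 means no inclusions at all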
# [6] = suppressors of polyglutamine aggregation in yeast, 75Q-TubH (AID 1616); details: S. cerevisiae 75Q-TubH polyglutamine aggregation suppression; stronger effect = higher value
# [7] = test system: Hepatitis C virus NS3 helicase; test: HCV NS3 helicase inhibitors, primary screen, biochemical, fluorescence polarization, LOPAC1280 library (AID 687035; in the data active means inhibition above about 37%); details: Purified HCV NS3 helicase, Cy5-dT15 ssDNA binding fluorescence polarization; stronger effect = higher value; concentration not given here
# [8] = test system: Aerobactin synthetase IucA (Klebsiella pneumoniae, hypervirulent); test: IucA enzyme inhibition, biochemical, LOPAC library, absorbance readout (AID 1346212); details: IucA enzyme assay, absorbance (OD) readout; stronger effect = lower value;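 tested at 8 µM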;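 further: 100% = no compound wells and 0% = no enzyme wells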
# [9] = growth inhibition of DIPG glioma cells, dose response, cell-based, SU-DIPG-XVII, MIPE5.0, CellTiter-Glo, qHTS (AID 1347060; cut-off not given, nearly all actives have AC50 up to about 26 µM;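 on AC50: cells exposed to compound for 48 hours before viability readout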); details: SU-DIPG-XVII viability, CellTiter-Glo ATP luminescence
# [10] = growth inhibition of DIPG glioma cells, dose response, cell-based, SU-DIPG-XIII, MIPE4.0, CellTiter-Glo, qHTS (AID 1347061; cut-off not given, nearly all actives have AC50 up to about 37 µM;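 further: cells exposed to compound for 48 hours before readout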); details: SU-DIPG-XIII viability, CellTiter-Glo ATP luminescence
# [11] = growth inhibition of DIPG glioma cells, dose response, cell-based, SU-DIPG-IV, MIPE4.0, CellTiter-Glo, qHTS (AID 1347063; cut-off not given, nearly all actives have AC50 up to about 30 µM;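 further: compound exposure lasted 48 hours before the viability readout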); details: SU-DIPG-IV viability, CellTiter-Glo ATP luminescence
# [12] = SU-DIPG-VI glioma cell viability, MIPE4.0 library, CellTiter-Glo luminescence, qHTS (AID 1347066; cut-off not given, nearly all actives have AC50 up to about 30 µM;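 further: cells exposed to compound for 48 hours before readout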); details: CellTiter-Glo ATP luminescence
# [13] = modifiers of HSF1 nuclear foci, imaging, Selleck Cancer Library (AID 1347162; in the data active means plate-normalised HSF1 focus index below about 0.46); details: human cells, at 10 µM; SSMD: measured here: HSF1 foci SSMD mean; cell count: measured here: cell number; plate-normalised HSF1 focus index: stronger effect = lower value
# [14] = phospholipid biosynthesis inhibitors in animal cells, primary screen, cell-based, LOPAC library, screen 4 (AID 1347384); details: phospholipid biosynthesis inhibition screen, at 10 µM
# [15] = LFS_MB_P medulloblastoma growth inhibition, cell-based, chromothripsis tumors, cisplatin or BGB combos (AID 1671449; in the data active means inhibition above about 80%;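 further: cells exposed for 96 hours; 0% = vehicle DMSO and 100% = killing by high DMSO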); details: LFS_MB_P medulloblastoma cells
# [16] = HDN33 neuroblastoma growth inhibition, cell-based, chromothripsis tumors, cisplatin or BGB combos (AID 1671450; in the data active means inhibition above about 80%;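 further: cells exposed to compound for four days; 0% = vehicle DMSO and 100% = cell killing by high DMSO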); details: HDN33 neuroblastoma cells, stronger effect = higher value
# [17] = ICB984 medulloblastoma cell growth inhibition, synergistic combos for chromothripsis tumors, cisplatin or BGB combos (AID 1671451); details: ICB984 medulloblastoma cells, drug combinations, stronger effect = higher value;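 further: cells exposed for 96 hours before readout; 0% = vehicle DMSO and 100% = killing by high DMSO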
# [18] = hESC survival regulators, cell-based (AID 493140); details: human embryonic stem cell survival screen; stronger effect = higher value;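 further: cells exposed to compounds for four days before counting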
# [19] = molecular target: ATP-dependent translocase ABCB1 (Homo sapiens) (UniProt P08183); test: MDR1 (ABCB1) efflux transporter inhibition, cell-based (AID 377; in the data active means fluorescence slope change above about 50%); details: MDR1-expressing cells, fluorescent substrate accumulation slope; stronger effect = higher value; concentration not given here
# ATP-dependent translocase ABCB1 (Homo sapiens), sequence (P08183 whole entry, looked up): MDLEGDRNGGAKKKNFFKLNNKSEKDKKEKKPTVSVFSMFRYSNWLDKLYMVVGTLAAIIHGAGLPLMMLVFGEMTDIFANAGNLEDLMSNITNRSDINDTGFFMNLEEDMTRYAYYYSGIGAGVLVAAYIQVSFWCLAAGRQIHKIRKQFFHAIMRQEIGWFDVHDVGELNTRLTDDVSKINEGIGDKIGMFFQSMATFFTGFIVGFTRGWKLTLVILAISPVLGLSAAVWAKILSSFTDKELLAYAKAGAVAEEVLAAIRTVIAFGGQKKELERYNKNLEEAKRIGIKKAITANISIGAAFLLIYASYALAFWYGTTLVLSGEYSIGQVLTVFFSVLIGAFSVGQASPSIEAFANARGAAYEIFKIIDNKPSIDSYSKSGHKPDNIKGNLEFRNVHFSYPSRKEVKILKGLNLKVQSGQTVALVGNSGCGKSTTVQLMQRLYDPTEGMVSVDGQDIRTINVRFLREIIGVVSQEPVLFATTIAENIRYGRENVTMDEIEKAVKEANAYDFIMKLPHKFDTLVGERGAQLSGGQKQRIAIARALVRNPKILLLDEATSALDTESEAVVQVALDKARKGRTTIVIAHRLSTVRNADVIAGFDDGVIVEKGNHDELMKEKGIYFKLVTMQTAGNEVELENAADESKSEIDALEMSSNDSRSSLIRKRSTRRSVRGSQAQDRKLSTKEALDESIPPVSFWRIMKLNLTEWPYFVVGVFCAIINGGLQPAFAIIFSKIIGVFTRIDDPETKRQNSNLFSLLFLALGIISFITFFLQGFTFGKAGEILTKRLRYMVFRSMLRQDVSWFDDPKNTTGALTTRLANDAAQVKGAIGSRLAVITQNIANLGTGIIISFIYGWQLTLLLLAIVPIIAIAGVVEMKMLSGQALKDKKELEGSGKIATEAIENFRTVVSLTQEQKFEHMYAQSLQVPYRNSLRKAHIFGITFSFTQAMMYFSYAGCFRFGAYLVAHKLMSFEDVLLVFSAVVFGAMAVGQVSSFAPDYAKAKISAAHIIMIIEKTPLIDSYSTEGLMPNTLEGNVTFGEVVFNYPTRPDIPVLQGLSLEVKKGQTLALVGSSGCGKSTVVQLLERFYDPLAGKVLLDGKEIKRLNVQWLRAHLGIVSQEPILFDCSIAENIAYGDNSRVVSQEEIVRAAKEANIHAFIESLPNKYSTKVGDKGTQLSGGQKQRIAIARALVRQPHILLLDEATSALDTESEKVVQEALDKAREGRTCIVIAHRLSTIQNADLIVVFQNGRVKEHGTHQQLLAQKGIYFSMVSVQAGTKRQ
# [20] = liver-stage malaria parasite growth inhibition, primary screen, cell-based, HepG2, luciferase luminescence, HepG2 viability (AID 624349; in the data active means parasite load remaining mostly below about 12%, no sharp cut-off; inactive means mostly above about 10%;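 further: 100% = mean of DMSO negative control wells on the same plate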); details: P. berghei liver stage in HepG2, luciferase luminescence, concentration not given here; parasite load remaining: stronger effect = lower value; viability: measured here: HepG2 viability without parasites
structure (smiles),measurement,setting,value
O=P1(N(CCCl)CCCl)NCCCO1 (configuration not stated),rescue above control,[1],-5.6
same,cytochrome c release ratio,[2],1
same,inhibition of aggregation,[3],69.7%
same,glutamate uptake change,[4],-7.13%
same,inclusion score,[5],2
same,aggregation suppression score,[6],1.14
same,inhibition,[7],-3% (inactive)
same,remaining activity,[8],112% (inactive)
same,outcome,[9],inactive
same,outcome,[10],inactive
same,outcome,[11],inactive
same,outcome,[12],inactive
same,SSMD,[13],1.32
same,cell count,[13],7410
same,plate-normalised HSF1 focus index,[13],1.05 (inactive)
same,outcome,[14],inactive
same,inhibition,"[15]; at 0.5 µM, stronger effect = higher value",-6.53% (inactive) and -7.84% (inactive)
same,inhibition,"[15]; measured here: combination with BGB IC20, at 0.005 µM",2.32% and -13.2%
same,inhibition,"[15]; measured here: combination with BGB IC40, at 0.005 µM",-6.39% and -22.4%
same,inhibition,"[15]; measured here: combination with BGB IC40, at 0.05 µM",-5.95% and 13%
same,inhibition,"[15]; measured here: combination with cisplatin, at 0.5 µM, stronger effect = higher value",-9.48% and -17.9%
same,inhibition,"[15]; measured here: combination with cisplatin, at 5 µM, stronger effect = higher value",-25.8% and -37.1%
same,inhibition,"[16]; BGB combo, at 5 µM",-38.1% and 11.3%
same,inhibition,[16]; at 0.5 µM,-28.6% (inactive) and -1.03% (inactive)
same,inhibition,"[16]; cisplatin combo, at 5 µM",-13.9% and -0.927%
same,inhibition,"[16]; measured here: with BGB IC20 combination, at 0.5 µM",-28.4% and 3.51%
same,inhibition,"[16]; measured here: with cisplatin IC20 combination, at 0.5 µM",-36.3% and 6%
same,inhibition,"[16]; single agent, at 5 µM",-28.1% and -8.82%
same,inhibition,"[17]; BGB IC20 combo, at 0.005 µM",-3.81% and -12.8%
same,inhibition,"[17]; BGB IC40 combo, at 0.005 µM",-4.33% and -15%
same,inhibition,"[17]; BGB IC40 combo, at 0.05 µM",-3.91% and -28.7%
same,inhibition,[17]; at 0.5 µM,-31.6% (inactive) and -25.4% (inactive)
same,inhibition,"[17]; cisplatin combo, at 0.05 µM",-7.65% and -28.7%
same,inhibition,"[17]; cisplatin combo, at 0.5 µM",-40.7% and -25.4%
same,inhibition,"[17]; cisplatin combo, at 5 µM",-21.7% and -28.6%
same,inhibition,"[17]; measured here: 5 uM single agent, at 5 µM",6.31% and -15%
COC(=O)C1=CCCN(C)C1,rescue above control,[1],4.32
same,cytochrome c release ratio,[2],0.68
same,inhibition of aggregation,[3],81.4%
same,glutamate uptake change,[4],13.8%
same,inclusion score,[5],2
same,aggregation suppression score,[6],1.35
same,survival,[18],7.67 (inactive)
same,inhibition,[7],0% (inactive)
same,remaining activity,[8],111% (inactive)
same,outcome,[11],inactive
same,outcome,[12],inactive
same,outcome,[14],inactive
CN(C)[C@@H]1C(=O)C(C(N)=O)=C(O)[C@@]2(O)C(=O)C3=C(O)c4c(O)cccc4[C@@](C)(O)[C@H]3C[C@@H]12,fluorescence slope change,[19],76.3% (active)
same,rescue above control,[1],-1.89
same,cytochrome c release ratio,[2],2.45
same,inhibition of aggregation,[3],47.2%
same,glutamate uptake change,[4],10.7%
same,inclusion score,[5],0
same,aggregation suppression score,[6],0.769
same,survival,[18],22.6 (inactive)
same,outcome,[9],inactive
same,outcome,[10],inactive
same,outcome,[11],inactive
same,outcome,[12],inactive
O=c1[nH]c2ccccc2n1C1CCN(CCCC(c2ccc(F)cc2)c2ccc(F)cc2)CC1,fluorescence slope change,[19],147% (active)
same,rescue above control,[1],6.31
same,cytochrome c release ratio,[2],1.41
same,inhibition of aggregation,[3],38.1%
same,glutamate uptake change,[4],15.9%
same,aggregation suppression score,[6],1.1
same,survival,[18],4.67 (inactive)
same,inhibition,[7],-3% (inactive)
same,remaining activity,[8],122% (inactive)
same,outcome,[14],inactive
NCCc1ccc(O)cc1,rescue above control,[1],-11.7
same,cytochrome c release ratio,[2],0.71
same,inhibition of aggregation,[3],39.2%
same,glutamate uptake change,[4],-2.56%
same,inclusion score,[5],2
same,aggregation suppression score,[6],1.19
same,inhibition,[7],-3% (inactive)
same,remaining activity,[8],98.4% (inactive)
same,outcome,[14],inactive
CN(C)[C@@H]1C(=O)C(C(N)=O)=C(O)[C@@]2(O)C(=O)C3=C(O)c4c(O)cccc4[C@@](C)(O)[C@H]3[C@H](O)[C@@H]12,fluorescence slope change,[19],60.8% (active)
same,rescue above control,[1],-1.64
same,cytochrome c release ratio,[2],0.99
same,inhibition of aggregation,[3],39.4%
same,glutamate uptake change,[4],-6.56%
same,inclusion score,[5],1
same,aggregation suppression score,[6],0.502
same,survival,[18],14.3 (inactive)
same,outcome,[9],inactive
same,outcome,[10],inactive
same,outcome,[11],inactive
same,outcome,[12],inactive
C=C(C)[C@H]1Cc2c(ccc3c2O[C@@H]2COc4cc(OC)c(OC)cc4[C@@H]2C3=O)O1,fluorescence slope change,[19],63.7% (active)
same,rescue above control,[1],0
same,cytochrome c release ratio,[2],1.15
same,inhibition of aggregation,[3],33.3%
same,glutamate uptake change,[4],-44.7%
same,inclusion score,[5],2
same,aggregation suppression score,[6],0.895
same,inhibition,[7],-1% (inactive)
same,remaining activity,[8],78.1% (inactive)
same,AC50,[9],1.32 µM (active)
same,outcome,[10],inactive
same,outcome,[14],inactive
CC(C)(C)NCC(O)c1ccccc1Cl (configuration not stated),rescue above control,[1],-6.12
same,cytochrome c release ratio,[2],0.96
same,inhibition of aggregation,[3],72.5%
same,glutamate uptake change,[4],2.34%
same,inclusion score,[5],2
same,aggregation suppression score,[6],1.28
same,parasite load remaining,[20],85.5% (inactive) and 23.5% (inactive)
same,viability,[20],91.9% and 68.5%
same,inhibition,[7],-4% (inactive)
same,remaining activity,[8],113% (inactive)
same,outcome,[14],inactive
CCC1(C2=NCCN2)Cc2ccccc2O1 (configuration not stated),parasite load remaining,[20],40% (inactive)
same,viability,[20],95.5%
same,inhibition,[7],-1% (inactive)
same,remaining activity,[8],82.2% (inactive)
same,outcome,[14],inactive
CC(NC(C)(C)C)C(=O)c1cccc(Cl)c1 (configuration not stated),fluorescence slope change,[19],106% (active)
same,survival,[18],16.8 (inactive)
same,inhibition,[7],-1% (inactive)
same,remaining activity,[8],118% (inactive)
same,outcome,[9],inactive
same,outcome,[10],inactive
same,outcome,[11],inactive
same,outcome,[12],inactive
same,outcome,[14],inactive
COc1ccc(OC)c(C(O)C(C)N)c1 (configuration not stated),survival,[18],3.58 (inactive)
same,inhibition,[7],-2% (inactive)
same,remaining activity,[8],112% (inactive)
same,outcome,[14],inactive
CC(Cc1ccc(O)cc1)NCC(O)c1cc(O)cc(O)c1 (configuration not stated),fluorescence slope change,[19],108% (active)
same,rescue above control,[1],3.16
same,cytochrome c release ratio,[2],1.18
same,inhibition of aggregation,[3],70.4%
same,glutamate uptake change,[4],0.39%
same,inclusion score,[5],2
same,aggregation suppression score,[6],1.23
same,survival,[18],36.6 (inactive)
same,inhibition,[7],-3% (inactive)
same,remaining activity,[8],91.6% (inactive)
same,outcome,[14],inactive
Clc1ccc(COC(Cn2ccnc2)c2ccc(Cl)cc2Cl)cc1 (configuration not stated),fluorescence slope change,[19],66.2% (active)
same,cytochrome c release ratio,[2],0.38
same,inhibition of aggregation,[3],43.9%
same,glutamate uptake change,[4],16.9%
same,aggregation suppression score,[6],0.0462
same,survival,[18],50.1 (inactive)
O=C(O)c1nn(Cc2ccc(Cl)cc2Cl)c2ccccc12,inhibition,[7],-4% (inactive)
same,remaining activity,[8],110% (inactive)
same,outcome,[9],inactive
same,outcome,[10],inactive
same,outcome,[11],inactive
same,outcome,[12],inactive
same,SSMD,[13],0.502
same,cell count,[13],6570
same,plate-normalised HSF1 focus index,[13],1.03 (inactive)
same,outcome,[14],inactive
CCCC(C)(COC(N)=O)COC(=O)NC(C)C (configuration not stated),fluorescence slope change,[19],52.8% (active)
same,rescue above control,[1],0.33
same,cytochrome c release ratio,[2],0.68
same,inhibition of aggregation,[3],85.8%
same,glutamate uptake change,[4],3.53%
same,inclusion score,[5],2
same,aggregation suppression score,[6],1.4
same,survival,[18],11.2 (inactive)
same,inhibition,[7],-1% (inactive)
same,remaining activity,[8],106% (inactive)
same,outcome,[10],inactive
same,outcome,[12],inactive
NCC(O)c1ccc(O)cc1 (configuration not stated),rescue above control,[1],-6.97
same,cytochrome c release ratio,[2],0.99
same,inhibition of aggregation,[3],55.6%
same,glutamate uptake change,[4],-13.3%
same,inclusion score,[5],2
same,aggregation suppression score,[6],0.97
same,survival,[18],5.08 (inactive)
same,parasite load remaining,[20],79.5% (inactive) and 84.6% (inactive)
same,viability,[20],96% and 67.9%
same,inhibition,[7],-4% (inactive)
same,outcome,[14],inactive

# Source: PubChem BioAssay
